For assay [1], the target named is Aldehyde dehydrogenase, mitochondrial (Homo sapiens) (UniProt P05091). Kind of assay: qHTS for Inhibitors of the Aldehyde Dehydrogenase Family (ALDH2) Primary screen (AID 2061308). Note: nearly all actives have a fitted effect of over 55% in size.
Assay [2] has as its target Retinaldehyde dehydrogenase 3 (Homo sapiens) (UniProt P47895). Put plainly: qHTS for Inhibitors of the Aldehyde Dehydrogenase Family (ALDH1A3) Primary screen (AID 2061315).

Results filed as inconclusive are left out. Where a call stands in place of a potency, no number is given. Active and inactive are the calls of the source. Calls come from the whole dose curve; as a rule, active = well fitted curve in the direction sought with a large enough effect; inconclusive = small, poorly fitted or top-dose-only effect, or another doubt; inactive = no such curve, though single readings can be large; an effect the other way counts as inactive or inconclusive.

As to `CN1CCN(c2cccc(Nc3nn4c(=O)c5ccccc5nc4s3)c2)CC1`, the Potency result in assay [1] and in assay [2] was “inactive” throughout.

Consider `CC(=O)/C=C/[C@H]1[C@](C)(O)[C@@H](O)[C@H](O)C2C(C)(C)CCC[C@@]21C` (stereo not given in full), for which the Potency result in assay [1] and in assay [2] was “inactive” in each case.

`Cc1cccc(CNc2nc(-c3ccccc3C(C)C)ncc2C)c1`: the Potency entry in assay [1] and in assay [2] was “inactive” throughout.

On to `Cc1cccc([S+](=O)([O-])NC2CCN(C#N)CC2)c1`, for which the Potency entry in assay [1] and in assay [2] was “inactive” in each case.

Turning to `CCOc1ccc(CCNC(=O)c2cc3sccc3n2Cc2cccc(C)c2)cc1OCC`, the Potency entry in assay [1] and in assay [2] was “inactive” in each case.

Turning to `O=C1CCc2cc(S(=O)(=O)Nc3ccc4ncccc4c3)ccc2N1`, the Potency entry in assay [1] and in assay [2] was “inactive” in each case.

Turning to `CCCn1c(-c2ccc(F)cc2)nc2c(NCCN(CC)CC)nc(C)nc21`, the Potency entry in assay [1] and in assay [2] was “inactive” throughout.

Consider `COc1cccc(C2c3c(ncn(-c4ccccc4OC)c3=N)Oc3ccc4ccccc4c32)c1` (stereo not given), for which the Potency entry in assay [1] and in assay [2] was “inactive” throughout.

For `NC(=O)c1ccccc1-c1noc(-c2ccccc2F)n1`, the Potency result in assay [1] and in assay [2] was “inactive” in each case.

In the case of `O=C1NS(=O)(=O)c2cc(Cl)ccc21`, the Potency result in assay [1] and in assay [2] was “inactive” in each case.

Consider `O=C(Nc1ccc([S+](=O)([O-])Nc2nccs2)cc1)C1CCNCC1`, for which the Potency result in assay [1] and in assay [2] was “inactive” throughout.

For `Fc1cc(Nc2nc(-c3ccncc3)nc3ccccc23)ccc1OCC(F)(F)F`, the Potency result in assay [1] and in assay [2] was “inactive” each time.

For the compound `COC(=O)[C@H](Cc1ccc(O[S+](=O)([O-])c2cccc3cnccc23)cc1)N(C)[S+](=O)([O-])c1ccc2cnccc2c1`, the Potency result in assay [1] and in assay [2] was “inactive” each time.

Consider `N#Cc1cc(NC(=O)Nc2nnc(-c3ccncc3)s2)ccc1-c1ccc[nH]1`, for which the Potency entry in assay [1] and in assay [2] was “inactive” each time.

Take `O=C1NC(=O)/C(=C/c2ccco2)N1`: the Potency entry in assay [1] and in assay [2] was “inactive” each time.

Regarding `NC[C@@H](O)c1ccc(O)c(O)c1`, the Potency result in assay [1] and in assay [2] was “inactive” each time.

`CC(=O)NC(c1cccs1)c1cc(F)c2cccnc2c1O` (stereo not given): the Potency entry in assay [1] and in assay [2] was “inactive” each time.

With `CCOC(=O)C1CCN(C(=O)C2(NC(=O)Nc3ccccc3Cl)CC2)CC1`, the Potency entry in assay [1] and in assay [2] was “inactive” throughout.

Take `O=C1c2ccccc2C(=O)N1c1cccc(Cl)c1`: the Potency result in assay [1] and in assay [2] was “inactive” in each case.

`O=C(Nc1cncc(-c2cccnc2)c1)c1cccs1`: the Potency result in assay [1] and in assay [2] was “inactive” in each case.

Regarding `Cn1c2cc(C#N)sc2c2cnn(Cc3ccccc3F)c(=O)c21`, the Potency result in assay [1] and in assay [2] was “inactive” throughout.

`c1ccc(-c2nc(NCc3ccc(-c4cccnc4)cc3)c3ccccc3n2)cc1`: the Potency result in assay [1] and in assay [2] was “inactive” throughout.

For `COc1cc(O)c(C(CC(=O)N2CCCC(C)C2)c2ccc(OC)c(OC)c2)c(OC)c1` (stereo not given), the Potency result in assay [1] and in assay [2] was “inactive” throughout.

As to `O=c1[nH]cnc2c1ncn2[C@H]1CC[C@@H](CO)O1`, the Potency entry in assay [1] and in assay [2] was “inactive” throughout.

On to `Cc1ccc(S(=O)(=O)Nc2cccc3cccnc23)cc1`, for which the Potency entry in assay [1] and in assay [2] was “inactive” throughout.

With `COc1ccc(C2Nc3ccccc3C(=O)N2Cc2ccc(C)o2)cc1COc1c(C)cccc1C` (stereo not given), the Potency result in assay [1] and in assay [2] was “inactive” each time.

As for `CCCn1c(C)nc2c(NC(C)CCCN(CC)CC)nc(C)nc21` (stereo not given), the Potency result in assay [1] and in assay [2] was “inactive” throughout.

Take `COc1ccc(-c2nnc3n2N=C(c2c(OC)cccc2OC)CS3)c(OC)c1`: the Potency result in assay [1] and in assay [2] was “inactive” in each case.

Regarding `C=C1C(=O)OC2CC(C)=C(C(C)CCCOC(C)=O)C(OC(=O)CC(C)CC)C12` (stereo not given), the Potency entry in assay [1] and in assay [2] was “inactive” in each case.

As to `CN(CC1CCCO1)c1ncnc2ccc(-c3ccc4c(c3)OCO4)cc12` (stereo not given), the Potency result in assay [1] and in assay [2] was “inactive” throughout.

`CCN(CC)C(=O)COC(=O)c1ccc(S(C)(=O)=O)c([N+](=O)[O-])c1`: the Potency entry in assay [1] and in assay [2] was “inactive” each time.

Regarding `Cc1cc(NC(=O)Nc2cccc(-c3ccncc3)n2)ccc1Cl`, the Potency entry in assay [1] and in assay [2] was “inactive” in each case.

In the case of `O=C1CCCC2=C1C(c1[nH]ncc1Cl)N=C(c1nc3ccccc3o1)N2` (stereo not given), the Potency entry in assay [1] and in assay [2] was “inactive” throughout.

Take `Cc1ccc(OCCn2c(CCNC(=O)c3ccc(F)cc3F)nc3ccccc32)cc1`: the Potency result in assay [1] and in assay [2] was “inactive” throughout.

For the compound `O=C(Nc1cc(C(F)(F)F)ccc1Cl)C(O)Cc1ccccc1` (stereo not given), the Potency entry in assay [1] and in assay [2] was “inactive” throughout.

Source of the values: PubChem BioAssay (NCATS).
